molecular target: C17orf103; assay: pooled miR-30 sensor sort-seq; sequence = guide strand; conditions: shRNA
Further: reference of the scale not given here.

Q: How did the sensor-assay potency score (higher = more potent) turn out when TAGGCATCTGGGACCTCGGTGT was run?
A: -0.272

Q: TCATGACATCCGTTGAGCCGGA was tested. Which sensor-assay potency score (higher = more potent) did it give?
A: -0.377

Q: Which sensor-assay potency score (higher = more potent) does the source give for TGGGACCTCGGTGTGCTGCAGG here?
A: -1.5

Q: For ACGTACTTCTGGATGTACCAGC, which sensor-assay potency score (higher = more potent) is on record?
A: -1.62

Q: TGTACCAGCAGGTGAGATGGGC was tested. Which sensor-assay potency score (higher = more potent) did it give?
A: -0.507

molecular target: C17orf48; assay: as above; conditions: shRNA

Q: How did the sensor-assay potency score (higher = more potent) turn out when ATCGATGATATCTCCAAGCTGA was run?
A: -0.464

Q: With TATACTGTGCATTATATCCATC as the sequence, how does the sensor-assay potency score (higher = more potent) read?
A: -0.953

Q: Which sensor-assay potency score (higher = more potent) does the source give for TACACTGCTCGTATTTTGGAGA here?
A: -0.905

Q: For ATCTTCTAGAAACTTAGTGTTA, which sensor-assay potency score (higher = more potent) is on record?
A: -1.09

Q: How did the sensor-assay potency score (higher = more potent) turn out when TTCTTGTAATTCATAATTCTAT was run?
A: -1

Q: How did the sensor-assay potency score (higher = more potent) turn out when TAGTGTTAAGTTTAGAGTGTGT was run?
A: 0.18

Q: With TGATCTTCTAGAAACTTAGTGT as the sequence, how does the sensor-assay potency score (higher = more potent) read?
A: 0.0518

Q: For TATCTTCATACACTGCTCGTAT, which sensor-assay potency score (higher = more potent) is on record?
A: 0.128

Q: For TATGTCTGTAGTATCGCCGCCT, which sensor-assay potency score (higher = more potent) is on record?
A: -0.223

Q: With TTCAACATCATTTTGTCAGGAT as the sequence, how does the sensor-assay potency score (higher = more potent) read?
A: 1.06

Q: For TTGAGGACTATTCAGTTCCGTA, which sensor-assay potency score (higher = more potent) is on record?
A: -1.1

Q: How did the sensor-assay potency score (higher = more potent) turn out when TTCAATAACTCCTTCTAGGTTG was run?
A: -0.121

molecular target: C17orf64; assay: as above; conditions: shRNA

Q: TTGGTGTACTTGTAAAGTCGGC was tested. Which sensor-assay potency score (higher = more potent) did it give?
A: -0.519

Q: TTTTTGATAAGGACAATTCTTT was tested. Which sensor-assay potency score (higher = more potent) did it give?
A: -0.341

Q: With TGTACTTGTAAAGTCGGCGAAG as the sequence, how does the sensor-assay potency score (higher = more potent) read?
A: -0.717

Q: How did the sensor-assay potency score (higher = more potent) turn out when TTCATGCCGCTGATGTTGCTGT was run?
A: -0.699

Q: For ATCTTTCTTGACATGGTCCTGG, which sensor-assay potency score (higher = more potent) is on record?
A: -0.00122

Q: With TTGAGTTTTGGTTTTTGAGAAA as the sequence, how does the sensor-assay potency score (higher = more potent) read?
A: -0.844

Q: Which sensor-assay potency score (higher = more potent) does the source give for TTTATTCCTAATTAAGACCTGA here?
A: 0.154

Q: Which sensor-assay potency score (higher = more potent) does the source give for TTTCTTGACATGGTCCTGGGAT here?
A: -0.0819

Q: For TTAAAGAATCTTTCTTGACATG, which sensor-assay potency score (higher = more potent) is on record?
A: -1.34

Q: For TCTTTCTTGACATGGTCCTGGG, which sensor-assay potency score (higher = more potent) is on record?
A: -0.903

Q: With TTCCTTTATCCTCTTCCTCTTG as the sequence, how does the sensor-assay potency score (higher = more potent) read?
A: -0.925

Q: For TTGGGCAGACTGTCTTCCCGGT, which sensor-assay potency score (higher = more potent) is on record?
A: -0.108

molecular target: C17orf71; assay: as above; conditions: shRNA

Q: How did the sensor-assay potency score (higher = more potent) turn out when TTGATGCTTCCAGAACTCGTGT was run?
A: -0.713

Q: TATTGTGATATAGCACAGGCGG was tested. Which sensor-assay potency score (higher = more potent) did it give?
A: -1.08

Q: With TACTTGACCATGAACTTCTGGA as the sequence, how does the sensor-assay potency score (higher = more potent) read?
A: 0.427

Q: With TTCATCTTCAGCTCTAGTCCTG as the sequence, how does the sensor-assay potency score (higher = more potent) read?
A: 0.0154

Q: With TTGACTGGTAGGCACTGTGGGC as the sequence, how does the sensor-assay potency score (higher = more potent) read?
A: -0.647

Q: With TTTCTTGCTTAGAACTAGCTCC as the sequence, how does the sensor-assay potency score (higher = more potent) read?
A: 0.179

Q: With TTTGCCAACTGGACAATCCTTA as the sequence, how does the sensor-assay potency score (higher = more potent) read?
A: 0.137

Q: TTAGCTTCCAGTCTTTGCCAAC was tested. Which sensor-assay potency score (higher = more potent) did it give?
A: -1.08

Q: TCATCTTCAGCTCTAGTCCTGA was tested. Which sensor-assay potency score (higher = more potent) did it give?
A: -0.0647

Q: With TTCCACAACACTTTTCTTCCAG as the sequence, how does the sensor-assay potency score (higher = more potent) read?
A: 0.741

Q: For TTGTGTCTAAGTCTCCTTCATC, which sensor-assay potency score (higher = more potent) is on record?
A: -0.792

Source: the OligoGym collection
